# Test results reported in PubChem BioAssay AID504834 (National Center for Advancing Translational Sciences (NCATS), 2011).
# Among all 320,000 compounds or so, about 22,000 (6.9%) were called active. Inconclusive results (about 27%) are left out. Only a selection was taken, and actives are over-represented in it overall. A number with no mark means an inactive call. Calls follow the shape of the dose curve; as a rule, active = well fitted inhibition curve with a large enough effect; inconclusive = small, poorly fitted or top-dose-only effect, or another doubt; inactive = no such curve, though single readings can be large or run the other way.
# Test: Primary qHTS for delayed death inhibitors of the malarial parasite plastid, 96 hour incubation
# Details: P. falciparum luciferase reporter growth; series mostly up to 28.7 µM; activity change, negative = inhibition: at the top concentration
# Summary of the method: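 Two-generation exposure (96 h) targets delayed-death phenotype. Reporter parasites carrying integrated firefly luciferase, in red cells at 2% hematocrit and 0.05% parasitemia final, kept at 37 C, 5% CO2; luminescence loss indicates inhibition.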
# % is scaled to controls: 0 for no effect and ±100 for the full control effect; potency is read from the fitted curve at half-maximal effect.
SMILES,"activity change, negative = inhibition [%]",Potency
O=C(NCc1cccnc1)c1cn(-c2ccccc2)nc1-c1cccs1,11.5,–
O=C(NCCCN1CCOCC1)c1ccccc1NS(=O)(=O)c1ccc(F)cc1,26.6,–
COc1ccc(CNC(=O)CN(Cc2ccccc2Cl)C(=O)c2csnn2)cc1,31.1,–
O=C(CNC(=O)c1cccs1)N/N=C/c1cccc(Br)c1,38.7,–
COCCOC(=O)C1=C(C)NC(=O)NC1c1ccc(Cl)cc1 (stereo not given),10.3,–
COc1ccc(C(=O)NCC(=O)N/N=C/c2ccc([N+](=O)[O-])o2)cc1OC,–,1.85 µM (active)
CCCc1nc2c(c(=O)c3ccccc3n2C)c(=O)n1-c1cc(C)cc(C)c1,–,5.86 µM (active)
CCC1(C)Cc2c(sc3[nH]c(=S)n(Cc4ccccc4)c(=O)c23)CO1 (stereo not given),16.8,–
COCCn1cnc2c1c(=O)n(CC(=O)NN)c(=O)n2Cc1ccccc1,-3.42,–
COC(=O)CNc1nc(Cl)nc(N2CCC(C)CC2)n1,9.44,–
Cc1ccc(C)c(SCc2nc3sc(C(=O)O)c(C)c3c(=O)[nH]2)c1,15.7,–
CC(C)(C)c1ccc(NC(=O)COC(=O)CCc2nc3ccccc3c(=O)[nH]2)cc1,20.8,–
Cc1cc(S(=O)(=O)N2CCOCC2)ccc1OCC(=O)N1CCOCC1,9.58,–
CCOc1ncccc1C(=O)NNC(=O)c1cccc(S(=O)(=O)Nc2ccccc2OC)c1,9.01,–
O=C(Cn1c(-c2cscn2)nc2ccccc21)Nc1ccc(Cl)cc1,28.7,–
CC1CCc2c(sc3nc4n(c(=O)c23)CCS4)C1 (stereo not given),-29.8,–
CCOc1cc(/C=C(/C#N)c2ccc(Cl)cc2)cc(Cl)c1OCC(=O)O,–,13.1 µM (active)
Oc1ccc(/C=N/NC2=NCCCCC2)c(O)c1,27.9,–
Cc1ccc(C(=O)Nc2ccc3c(c2)OCO3)cc1S(=O)(=O)N1CCCCC1,46.5,–
CCOc1ccc(-n2c(SCC(N)=O)nnc2-c2ccco2)cc1,–,3.7 µM (active)
Cc1ccc(NC(=O)C2CCCN(S(=O)(=O)c3c(C)noc3C)C2)c(C)c1 (stereo not given),-0.795,–
CCN(C(=O)CSc1ncnc2c1cnn2-c1ccccc1)C1CCS(=O)(=O)C1 (stereo not given),6.57,–
CC(=O)Nc1cccc(C(=O)OCC(=O)NCc2cc(C)c(O)c(C)c2)c1,96.7,–
Cc1nc(C(=O)Nc2ccc(Cl)cc2)sc1C1(C)CC(c2ccccc2)=NO1 (stereo not given),-1.05,–
O=C(N/N=C/c1cc2c(cc1Br)OCO2)C1COc2ccccc2O1 (stereo not given),–,7.38 µM (active)
CC1CCCCN1C(=O)CCS(=O)(=O)Cc1ccccc1 (stereo not given),0,–
CNS(=O)(=O)c1cccc(C(=O)NC2CCCc3ccccc32)c1 (stereo not given),-8.59,–
Cn1c2ccccc2c2c(C(=O)N3CCN(c4ccc(F)cc4)CC3)cn(C3CCCC3)c(=O)c21,18.6,–
CSCCC1NC2(C(=O)Nc3ccc(Cl)cc32)[C@@H]2C(=O)N(C3CCCC3)C(=O)[C@H]12 (stereo not given in full),–,11.7 µM (active)
O=C(Nc1ccc(C(=O)O)cc1)/C(=C\c1ccccc1)NC(=O)c1ccc(Br)cc1,52.1,–
